# Experimental data as given in PubChem BioAssay.
# “And” between values parts separate entries of the source, which are not always exact repeats. Equal entries are not always repeated. The source made the active and inactive calls. Cut-off read from the data, not from the text of the source, unless noted: active = inhibition above about 80%; inactive = the rest.
# What was measured:
# [1] = BT084 cell growth, single and combined drugs, ICGC_MB145, cisplatin and BGB IC40 combos (AID 1671461); details: BT084 medulloblastoma cells, drug combinations, stronger effect = higher value;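 note: cells exposed to drugs for 96 hours; 0% = vehicle DMSO and 100% = high DMSO full killing control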
# [2] = RCMB18 cell growth, single agent and combined, cisplatin and BGB IC40 combos (AID 1671462); details: RCMB18 medulloblastoma cells, stronger effect = higher value;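 note: cells exposed to compound for four days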
# [3] = CRL1545 cell growth, single agent and combined, cisplatin and BGB IC20 combos (AID 1671464); details: CRL1545 osteosarcoma cells, stronger effect = higher value;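 note: cells exposed to compound for 96 hours before readout; 0% = vehicle DMSO and 100% = high DMSO killing control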
# [4] = molecular target: NAD(+) hydrolase SARM1 (Homo sapiens) (UniProt Q6SZW1); test: blocking NAD cleavage by SARM1 SAM-TIR – cell lysate, NAD-Glo luminescence (AID 1508614;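 active = compound whose remaining NAD level is above about 45 nM, limit read from the data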;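 note: higher remaining NAD means stronger inhibition of SARM1 NADase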); details: SAM-TIR HEK293T lysate NADase, at 1 µM, stronger effect = higher value
# [5] = galactose survival enhancers in mitochondrial complex I cybrids – cell-based, galactose medium, ATP luminescence, primary screen (AID 1645843;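 active = z-score of at least 1.8 in each of two replicates, scored against plate mean and spread of sample wells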;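 note: positive z means more ATP and so rescue of galactose-driven cybrid death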); details: complex I mutant cybrid cells, 72 h, stronger effect = higher value
# [6] = growth inhibition, single agent or in combination, cell-based, chromothripsis tumors, cisplatin or BGB combos (AID 1671449); details: LFS_MB_P medulloblastoma cells;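 note: cells exposed for 96 hours; 0% = vehicle DMSO and 100% = killing by high DMSO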
# [7] = growth inhibition, single agent and combos, cell-based, chromothripsis tumors, cisplatin or BGB combos (AID 1671450); details: HDN33 neuroblastoma cells, stronger effect = higher value;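 note: cells exposed to compound for four days; 0% = vehicle DMSO and 100% = cell killing by high DMSO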
# [8] = growth inhibition, single agents and combos, ICB984, cell-based, cisplatin or BGB combos, synergistic combos for chromothripsis tumors (AID 1671451; call rule not given here;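 note: cells exposed for 96 hours before readout; 0% = vehicle DMSO and 100% = killing by high DMSO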); details: ICB984 medulloblastoma cells, drug combinations, stronger effect = higher value
# [9] = growth inhibition, single agents and combos, LFS_MB_1R, cell-based, cisplatin or BGB combos, synergistic combos for chromothripsis tumors (AID 1671452); details: LFS_MB_1R medulloblastoma cells, stronger effect = higher value;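 note: cells exposed for 96 hours before readout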
# [10] = growth inhibition, single agents and combos, HTB85, cell-based, BGB or cisplatin IC20 combos, synergistic combos for chromothripsis tumors (AID 1671453); details: HTB85 osteosarcoma cells, drug combinations, stronger effect = higher value;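 note: cells exposed for 96 hours before readout; 0% = vehicle DMSO and 100% = high DMSO killing control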
# [11] = growth inhibition, single agents and combos, CRL2098, cell-based, BGB or cisplatin IC20 combos, synergistic combos for chromothripsis tumors (AID 1671454); details: CRL2098 osteosarcoma cells, drug combinations, stronger effect = higher value;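 note: cells exposed for 96 h before readout; 0% = vehicle DMSO and 100% = killing by high DMSO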
# [12] = growth inhibition, single agents and combos, HD-MB03, cell-based, BGB or cisplatin IC20 combos, synergistic combos for chromothripsis tumors (AID 1671455; in the data active = inhibition above about 83%;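 note: 0% = vehicle DMSO and 100% = high DMSO as cytotoxic control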); details: HD-MB03 medulloblastoma cells, stronger effect = higher value
# [13] = growth inhibition, single agents and combos, UWB1.289, cell-based, BGB or cisplatin combos, synergistic combos for chromothripsis tumors (AID 1671456); details: UWB1.289 ovarian carcinoma cells, stronger effect = higher value;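 note: cells exposed to compound for four days; 0% = vehicle DMSO and 100% = killing by high DMSO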
# [14] = growth inhibition, single agents and combos, LFS_MB_2R, cell-based, cisplatin combos, synergistic combos for chromothripsis tumors (AID 1671457); details: LFS_MB_2R medulloblastoma cells, stronger effect = higher value;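 note: cells exposed to compound for four days before readout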
# [15] = growth inhibition, MDA-MB-436, cell-based, BGB or cisplatin combos, synergistic combos for chromothripsis tumors (AID 1671458; call rule not given here;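 note: cells exposed for 96 hours; 0% = vehicle DMSO and 100% = killing by high DMSO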); details: MDA-MB-436 breast carcinoma growth inhibition, drug combinations, stronger effect = higher value
# [16] = UWB1.289_BRCA1 ovarian cancer growth, cell-based, BGB or cisplatin combinations (AID 1671459); details: UWB1.289 BRCA1 ovarian carcinoma, drug combinations, stronger effect = higher value
# [17] = drug combination toxicity in non-malignant astrocytes – cell-based, BGB or cisplatin IC20 combos, cytotoxicity control for chromothriptic childhood tumor combination screen (AID 1671460); details: Human astrocytes, viability inhibition, drug combinations, at 0.5 µM, stronger effect = higher value;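 note: cells exposed to compounds for 96 hours before viability readout; 0% = vehicle and 100% = killing control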
# [18] = measured here: BGB IC40 combination, at 0.05 µM
# [19] = measured here: combination with cisplatin, at 0.5 µM
# [20] = measured here: with BGB IC20 combination, at 0.5 µM
# [21] = measured here: with cisplatin IC20 combination, at 0.5 µM
# [22] = measured here: combination with BGB IC40, at 0.05 µM
# [23] = measured here: combination with cisplatin, at 5 µM
# NAD(+) hydrolase SARM1 (Homo sapiens), sequence (Q6SZW1 whole entry, looked up): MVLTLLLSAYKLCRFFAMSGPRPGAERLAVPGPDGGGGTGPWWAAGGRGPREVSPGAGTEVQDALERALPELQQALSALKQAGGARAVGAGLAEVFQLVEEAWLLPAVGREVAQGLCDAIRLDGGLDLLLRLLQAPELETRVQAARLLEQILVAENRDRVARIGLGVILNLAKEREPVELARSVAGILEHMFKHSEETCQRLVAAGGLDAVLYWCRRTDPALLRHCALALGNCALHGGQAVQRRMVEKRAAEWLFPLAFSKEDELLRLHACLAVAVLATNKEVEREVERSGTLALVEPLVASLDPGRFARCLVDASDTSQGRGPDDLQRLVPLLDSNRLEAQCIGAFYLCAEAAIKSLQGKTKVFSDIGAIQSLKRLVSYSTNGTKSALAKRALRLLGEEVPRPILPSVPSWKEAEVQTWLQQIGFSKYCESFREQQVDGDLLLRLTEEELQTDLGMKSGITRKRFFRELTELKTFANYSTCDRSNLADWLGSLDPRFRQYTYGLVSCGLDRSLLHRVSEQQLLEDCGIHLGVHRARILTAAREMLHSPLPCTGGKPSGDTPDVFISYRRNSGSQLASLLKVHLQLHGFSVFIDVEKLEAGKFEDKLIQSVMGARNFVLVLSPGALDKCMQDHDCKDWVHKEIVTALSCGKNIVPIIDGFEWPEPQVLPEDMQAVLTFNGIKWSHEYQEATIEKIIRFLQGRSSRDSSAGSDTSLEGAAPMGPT
structure (smiles),measurement,setting,value
NC(=O)NO,inhibition,"[1]; single agent, at 5 µM",1.06%
same,inhibition,[2]; at 0.5 µM,12.5% (inactive)
same,inhibition,"[2]; cisplatin combo, at 5 µM",15.7%
same,inhibition,[2]; [18],-13.6%
same,inhibition,[2]; [19],28.2%
same,inhibition,"[2]; single agent, at 5 µM",-32.4%
same,inhibition,[3]; at 0.5 µM,-15.5% (inactive)
same,inhibition,[3]; [20],6.18%
same,inhibition,[3]; [21],-26.4%
same,inhibition,"[3]; single agent, at 0.05 µM",-10.2%
same,inhibition,"[3]; single agent, at 5 µM",-5.37%
O=NN(CCCl)C(=O)NC1CCCCC1,remaining NAD,[4],10 nM (inactive)
same,z-score,[5],-0.495 (inactive)
same,inhibition,"[6]; at 0.5 µM, stronger effect = higher value",-24.1% (inactive) and -26.9% (inactive)
same,inhibition,"[6]; measured here: combination with BGB IC20, at 0.005 µM",-12.9% and -1.3%
same,inhibition,"[6]; measured here: combination with BGB IC40, at 0.005 µM",-38% and -34.1%
same,inhibition,[6]; [22],-45.8% and -16.7%
same,inhibition,"[6]; measured here: combination with cisplatin, at 0.5 µM, stronger effect = higher value",-40% and -38.1%
same,inhibition,"[6]; measured here: combination with cisplatin, at 5 µM, stronger effect = higher value",-6.56% and -25.7%
same,inhibition,"[7]; BGB combo, at 5 µM",-29.5% and -15.3%
same,inhibition,[7]; at 0.5 µM,-27.8% (inactive) and -8.82% (inactive)
same,inhibition,"[7]; cisplatin combo, at 5 µM",-16% and 13.3%
same,inhibition,[7]; [20],-31.2% and -14.7%
same,inhibition,[7]; [21],-22.8% and -17.6%
same,inhibition,"[7]; single agent, at 5 µM",-25.6% and 2.38%
same,inhibition,"[8]; BGB IC20 combo, at 0.005 µM",-12.5% and 2.61%
same,inhibition,"[8]; BGB IC40 combo, at 0.005 µM",-25.1% and -35.2%
same,inhibition,"[8]; BGB IC40 combo, at 0.05 µM",-15.4% and -60.7%
same,inhibition,[8]; at 0.5 µM,-38.4% (inactive) and -29.6% (inactive)
same,inhibition,"[8]; cisplatin combo, at 0.05 µM",-18.7% and -67%
same,inhibition,"[8]; cisplatin combo, at 0.5 µM",-33.8% and -42.1%
same,inhibition,"[8]; cisplatin combo, at 5 µM",-56.7% and -19.2%
same,inhibition,"[8]; measured here: 5 uM single agent, at 5 µM",-34.3% and -15.2%
same,inhibition,[9]; at 0.5 µM,-15.1% (inactive) and -17.6% (inactive)
same,inhibition,[9]; [22],-47.7% and -29.7%
same,inhibition,[9]; [19],-17.2% and -26.3%
same,inhibition,[9]; [23],-19.8% and 0.28%
same,inhibition,[10]; at 0.5 µM,-14.3% (inactive) and -7.5% (inactive)
same,inhibition,"[10]; measured here: with BGB IC20, at 0.5 µM",-27% and -24%
same,inhibition,"[10]; measured here: with BGB IC20, at 5 µM",-2.92% and -20.1%
same,inhibition,"[10]; measured here: with cisplatin IC20, at 0.5 µM",-13.8% and 2.41%
same,inhibition,"[10]; measured here: with cisplatin IC20, at 5 µM",-45.5% and 7.57%
same,inhibition,"[10]; single agent, at 5 µM",-16.4% and -4.13%
same,inhibition,[11]; at 0.5 µM,-30.9% (inactive) and -17.1% (inactive)
same,inhibition,"[11]; measured here: combination with BGB at IC20, at 0.5 µM",-24.6% and 7.17%
same,inhibition,"[11]; measured here: combination with cisplatin at IC20, at 0.5 µM",-72.6% and -17.3%
same,inhibition,[12]; at 0.5 µM,-11.2% (inactive) and -8.17% (inactive)
same,inhibition,"[12]; measured here: combo with BGB at IC20, at 0.5 µM",-11.5% and -2.92%
same,inhibition,"[12]; measured here: combo with cisplatin at IC20, at 0.5 µM",-6.91% and -12.4%
same,inhibition,[13]; at 0.5 µM,-3.74% (inactive) and -1.89% (inactive)
same,inhibition,"[13]; measured here: inhibition with BGB combination, at 0.05 µM",-37.8% and -16.5%
same,inhibition,"[13]; measured here: inhibition with cisplatin combination, at 0.05 µM",-17.9% and -15%
same,inhibition,[14]; at 0.5 µM,-23.1% (inactive) and -22.9% (inactive)
same,inhibition,[14]; [19],-21.1% and -18.8%
same,inhibition,[14]; [23],-70.5% and -18.7%
same,inhibition,[15]; at 0.5 µM,-40.6% (inactive) and -11.5% (inactive)
same,inhibition,"[15]; measured here: BGB combination, at 0.5 µM",-36.9% and -5.88%
same,inhibition,"[15]; measured here: BGB combination, at 5 µM",-35% and -10.4%
same,inhibition,"[15]; measured here: cisplatin combination, at 0.5 µM",-61.4% and -18.5%
same,inhibition,"[15]; measured here: cisplatin combination, at 5 µM",-41.1% and -14.2%
same,inhibition,"[16]; BGB combination, concentration series, at 5 µM",-29.6% and 11.3%
same,inhibition,[16]; at 0.5 µM,-16.2% (inactive) and 2.2% (inactive)
same,inhibition,"[16]; cisplatin combination, concentration series, at 5 µM",3.2% and 10.4%
same,inhibition,[17],-9.22% (inactive) and 7.1% (inactive)
same,inhibition,[17]; measured here: combo with BGB IC20,-20% and 5.8%
same,inhibition,[17]; measured here: combo with cisplatin IC20,-3.02% and 3.4%
same,inhibition,[1]; at 0.5 µM,-34.8% (inactive) and -13.6% (inactive)
same,inhibition,"[1]; cisplatin combination, at 0.5 µM",-11.4% and -21.6%
same,inhibition,"[1]; cisplatin combination, at 5 µM",1.31% and -15.5%
same,inhibition,"[1]; measured here: BGB IC40 combination 0.05 uM, at 0.05 µM",-11% and -18.6%
same,inhibition,"[1]; single agent, at 5 µM",-27.6% and -16%
same,inhibition,[2]; at 0.5 µM,-19.6% (inactive) and -7.56% (inactive)
same,inhibition,"[2]; cisplatin combo, at 5 µM",-8.32% and -2.07%
same,inhibition,[2]; [18],3.33% and -8.31%
same,inhibition,[2]; [19],-12.9% and 7.07%
same,inhibition,"[2]; single agent, at 5 µM",-26.9% and -32.7%
same,inhibition,[3]; at 0.5 µM,-41.9% (inactive) and 12.8% (inactive)
same,inhibition,[3]; [20],-11.7% and 21.6%
same,inhibition,[3]; [21],-60.6% and 8.43%
same,inhibition,"[3]; single agent, at 0.05 µM",-56.9% and 27.3%
same,inhibition,"[3]; single agent, at 5 µM",-2.19% and 10%
